Only some compounds are listed: those with a hit (about 17% of all), similar ones and a draw of the others.
TDP1 cell noCPT: qHTS for Inhibitors of human tyrosyl-DNA phosphodiesterase 1 (TDP1): qHTS in cells in absence of CPT. DT40 Tdp1-/- hTDP1 cells, no CPT, ATP luminescence, 48 h. Potency, µM (doses to about 46.2 µM), for the others: at the highest dose activity change, negative = growth inhibition, actives largely listed as inhibitors. 420,000 compounds, 15% hits; note: % is set by controls: 0 for no effect and ±100 for the full control effect; nearly all actives have a fitted effect of over 55% in size
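Luminescent ATP content (CellTiter-Glo) served as the growth readout. Knockout chicken DT40 cells expressing human TDP1 were exposed to compounds without camptothecin for a minimum 48 hr at 37 °C.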
TDP1 cell CPT: growth inhibition of DT40 Tdp1-/-;hTDP1 cells with camptothecin (screen for TDP1 inhibitors) | chicken DT40 Tdp1-/-;hTDP1 cells + 20 nM CPT, ATP luminescence, 48 h | Potency, µM (series often up to 46.2 µM), without a hit: at the top dose activity change, negative = growth inhibition, most hits filed as inhibitors | 420,000 compounds, 12% hits | AID 686979; note: % is set by controls: 0 for no effect and ±100 for the full control effect; nearly all actives have a fitted effect of over 55% in size
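Chicken DT40 Tdp1-/- cells stably complemented with human TDP1 were seeded at 400 cells/well in medium containing 20 nM camptothecin, exposed to pin-transferred compounds, and grown at 37 °C for at least 48 hr. Viability was read as ATP luminescence.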
TDP1 block: blocks human tyrosyl-DNA phosphodiesterase 1; Q9NUW8; recombinant TDP1, AlphaScreen DNA substrate cleavage; Potency, µM (top dose mostly 130 µM), for the others: top-dose activity change, negative = inhibition, usual class: inhibitors; 350,000 compounds, 0.28% hits; note: % is set by controls: 0 for no effect and ±100 for the full control effect; nearly all actives have a fitted effect of over 40% in size
Target sequence (Q9NUW8 whole entry, looked up): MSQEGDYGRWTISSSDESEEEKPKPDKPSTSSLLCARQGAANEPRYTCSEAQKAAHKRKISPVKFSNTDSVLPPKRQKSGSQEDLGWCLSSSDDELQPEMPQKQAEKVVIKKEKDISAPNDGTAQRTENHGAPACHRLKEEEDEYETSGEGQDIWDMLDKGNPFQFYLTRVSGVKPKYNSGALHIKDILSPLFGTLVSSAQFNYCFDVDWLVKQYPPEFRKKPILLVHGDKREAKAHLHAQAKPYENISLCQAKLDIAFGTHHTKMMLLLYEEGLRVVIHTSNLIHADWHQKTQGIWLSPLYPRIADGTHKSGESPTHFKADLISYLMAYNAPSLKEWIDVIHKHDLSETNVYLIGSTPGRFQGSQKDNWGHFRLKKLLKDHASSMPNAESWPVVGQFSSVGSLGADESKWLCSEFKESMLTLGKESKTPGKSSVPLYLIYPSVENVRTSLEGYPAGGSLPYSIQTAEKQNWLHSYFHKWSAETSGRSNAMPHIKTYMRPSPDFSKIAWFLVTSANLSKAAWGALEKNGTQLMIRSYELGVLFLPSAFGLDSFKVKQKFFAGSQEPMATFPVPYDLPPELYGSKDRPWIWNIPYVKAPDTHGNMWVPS
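Compounds were preincubated with Tdp1 (1 nM final) for 15 min at room temperature before substrate (15 nM final) started a 5 min reaction; beads (10 ug/ml final) were then added for 10 min before AlphaScreen detection.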
ClpP mod: qHTS Assay for Activators of ClpP. ATP-dependent Clp protease proteolytic subunit (Bacillus subtilis (strain 168)), P80244. purified B. subtilis ClpP, FRET peptide cleavage, 20 min. Potency, µM (doses to about 57.5 µM), without a hit: at the top dose activity change, negative = active. 340,000 compounds, 1.9% hits; active = well fitted falling curve with a large enough effect; inconclusive = small, poorly fitted or top-dose-only effect; inactive = no such curve, though single readings can be large or run the other way; note: the source files actives as falling curves though it sought activators and does not explain the sign; nearly all actives have a fitted effect of over 65% in size
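Buffer: 100 mM Tris/HCl pH8, 100 mM KCl, 0.05% low protease BSA, 2.5% glycerol, 0.01% Tween-20. ClpP 10 microg/mL final; 20 min RT; delta FRET normalized to ADEP and DMSO controls.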
The depositor's hits bear a star; ? = inconclusive; · = no result given; ! = repeats disagree; [ ] = dose if it differs, or a comment. Unless noted, calls come from the whole dose curve; as a rule, active = well fitted curve in the direction sought with a large enough effect; inconclusive = small, poorly fitted or top-dose-only effect, or another doubt; inactive = no such curve, though single readings can be large; an effect the other way counts as inactive or inconclusive. Potency is the fitted concentration of half-maximal effect.

SMILES	TDP1 cell noCPT	TDP1 cell CPT	TDP1 block	ClpP mod
C/C=C1\COC(C(=O)NCCN2CCCC2)(C(F)(F)F)C=C1C=C1CCCCC1 (configuration not stated)	20.6µM*	18.4µM*	9.7%	-5.8%
COc1ccc(C#Cc2ccc3c(c2)c(=O)c2ccccc2n3C)cc1	18.4µM*	?	·	3.9%
CCN(CC)CCNC(=O)CCc1c(C)nc2c(c(C)nn2-c2ccc(C)c(C)c2)c1C	16.4µM*	?	·	4.1%
O=C(COC(=O)c1cccc(Br)c1)NC1CCCCCCC1	?	?	·	-0.2%
CCCCN(C)c1c(C)nc2ccc(C(=O)Nc3ccc(OC)c(OC)c3)cn12	14.6µM*	?	·	-0.2%
CCOC(=O)c1cnc(SSc2ncc(C(=O)OCC)c(N)n2)nc1N	14.6µM*	23.1µM*	·	-4.9%
O=C(COC(=O)CCCN1C(=O)c2cccc3cccc(c23)C1=O)Nc1cccc(C(F)(F)F)c1	-11.4%	-9.5%	5.1%	28.2µM*
CCC(=O)NNC(=S)NC(=O)c1ccc(C)cc1	10.3µM*	?	3.7%	-3.2%
O=C1CC(c2ccccc2)c2cccc(F)c21 (configuration not stated)	-25.6%	-1.6%	·	1.1%
COC(=O)c1scc(-c2ccc(C)cc2)c1S(=O)(=O)Nc1ccc(OC(F)(F)F)cc1	-8.5%	-7.2%	4.5%	0.4%
O=C(O)CSc1nc2ccc(Br)cc2[nH]1	13.2%	17.4%	·	·
CN1c2c(nc(N)[nH]c2=O)NCC1CNc1ccc(C(=O)NC(CCC(=O)O)C(=O)O)cc1 (configuration not stated)	?	5.2%	·	-0.7%
COc1ccc(S(=O)(=O)N(CCc2ccccc2)CC(N)=O)cc1	-28.2%	-0.1%	9.0%	·
COCCCNC(=S)NCCNc1nc2cc(C)cc(C)c2cc1C#N	?	?	2.4%	-3.3%
CCC(=O)N(C)C[C@@H]1Oc2ncc(Br)cc2C(=O)N([C@@H](C)CO)C[C@H]1C	-18.0%	5.7%	·	-0.2%
CCCC[C@H](NC(=O)[C@H](CC(C)C)NC(=O)[C@@H](Cc1c[nH]c2ccccc12)NC(=O)[C@H](Cc1ccccc1)NC(=O)[C@@H](Cc1c[nH]c2ccccc12)NC(=O)[C@H](CC(N)=O)NC(=O)[C@@H](Cc1c(Cl)cccc1Cl)NC(=O)[C@@H]1CCCN1C(=O)[C@H](Cc1ccccn1)NC(=O)[C@@H]1CCCN1C(=O)[C@H](N)CCCCNC(=O)c1cccnc1)C(N)=O	·	·	14.8%	·
O=C(O)/C=C/C(=O)N(CC1CCCO1)C1CC(=O)N(c2c(Cl)cccc2Cl)C1=O (configuration not stated)	-2.7%	0.2%	-1.2%	·
Cc1c(C(=O)Nc2ccc(F)c(F)c2)oc2ccc(S(=O)(=O)N(C)C3CCCCC3)cc12	14.6µM*	18.4µM*	5.2%	?
O=C(CN1CCOCC1)NN=Cc1ccc([N+](=O)[O-])o1	?	20.6µM*	·	-1.1%
CC1CCCN(Cc2c(O)ccc3c2O/C(=C\c2ccco2)C3=O)C1 (configuration not stated)	25.9µM*	14.6µM*	-8.9%	2.0%
COc1ccc2c(c1)[C@@H]1[C@H](CO2)[C@H](c2ccccc2)[C@]2(C)C(=O)Nc3ccc(C)cc3C(=O)N12	?	18.4µM*	4.4%	-0.6%
COc1cc2c(=O)c(C(=O)c3ccc(C)c(C)c3)cn(Cc3ccccc3F)c2cc1OC	16.4µM*	18.4µM*	4.6%	1.5%
Cc1ccc2ncnc(Oc3ncccc3[N+](=O)[O-])c2c1	6.51µM*	5.8µM*	-3.8%	-2.1%
CCOC(=O)c1c(NC(=O)CSc2nc(C)cc(C)c2C#N)sc(C(C)=O)c1C	7.31µM*	9.2µM*	0.0%	-4.2%
O=C(N/N=C/c1cc2ccccc2nc1Cl)/C(=C/c1cccs1)NC(=O)c1ccccc1	?	23.1µM*	-13.2%	-19.8%
SMILES	TDP1 cell noCPT	TDP1 cell CPT	TDP1 block	ClpP mod
COc1ccc(-c2cn3c(n2)sc2cc(C(=O)NCCCN4CCCCCC4)ccc23)cc1	3.26µM*	2.91µM*	2.6%	-18.5%
O=C(N/N=C/c1ccco1)c1cc(-c2ccccc2)n[nH]1	?	?	3.2%	-1.3%
O=C(Nc1cccc(NC(=O)c2ccccc2Cl)c1)c1ccc([N+](=O)[O-])o1	5.8µM*	8.2µM*	0.0%	-0.7%
COCC(=O)N(Cc1ccccc1)c1ccccn1	-10.1%	4.5%	1.0%	-1.7%
O=C(COC(=O)c1ccc(O)cc1)Nc1ccccc1[N+](=O)[O-]	-8.5%	19.7%	6.0%	·
COc1ccccc1CN1CCCC2(CCN(C(=O)c3cccc(F)c3)CC2)C1	-7.4%	-5.5%	·	·
COc1cccc(-c2cc(C(=O)Nc3nc4ccccc4s3)c3ccccc3n2)c1	25.9µM*	16.4µM*	0.0%	-18.0%
CCOC(=O)c1cnc2c(C)c(-c3ccccc3)[nH]n2c1=O	0.9%	6.2%	4.4%	69.1%
CC(=O)c1ccc(-c2cnc3c(NC=O)cc(-c4ccccc4Oc4ccccc4)cn23)cc1	20.6µM*	?	·	6.1%
O=C1CC(c2ccc3c(c2)OCO3)c2cc(O)ccc2O1 (configuration not stated)	·	·	-4.1%[234 µM]	·
CCCNC(=O)C1(CC2CC(c3ccccc3)=NO2)CCN(C(=O)c2ccccc2)CC1 (configuration not stated)	5.1%	6.1%	0.5%	0.0%
COC(=O)Nc1c(-c2ccccc2)nc2ccc(Cl)cn12	-15.8%	-21.1%	1.0%	1.4%
COc1cc(C#Cc2c(-c3cncn3C)n(C)c3ccc(-c4ccc(OC)nc4)cc23)cc(OC)c1	?	16.4µM*	4.5%	4.3%
Cc1cccc2cc(CN(Cc3ccccc3)Cc3nnnn3Cc3ccccc3)c(=O)[nH]c12	12.6µM*	?	1.7%	-24.8%
O=C(Nc1cccc([N+](=O)[O-])c1)c1ccc2ccccc2c1O	14.6µM*	23.1µM*	-2.9%	·
COc1ccc(NC(=O)c2cc([N+](=O)[O-])ccc2N2CCCC2)cc1S(N)(=O)=O	4.4%	11.0%	-5.9%	3.3%
COc1ccc(C(CNc2ncnc3sc(C)c(C)c23)N(C)C)cc1 (configuration not stated)	23.1µM*	?	·	·
CCOC(=O)c1[nH]c(C)c(C(=O)Nc2cc(Cl)ccc2C)c1C	0.164µM*	0.146µM*	9.1%	-0.1%
CN(C)S(=O)(=O)Oc1ccc(C(=O)Nc2cccc(C(F)(F)F)c2)cc1	14.6µM*	23.1µM*	6.0%	-0.2%
CCOC(=O)N/N=C\c1ccc(-c2cc(Cl)ccc2Cl)o1	-22.2%	?	-2.5%	·
CCCCNC(=O)C(NC(=O)c1ccc(-c2ccccc2)cc1)C(=O)c1ccccc1 (configuration not stated)	?	?	·	-4.3%
Cc1onc(-c2ccccc2Cl)c1C(=O)Oc1cc(N)n(S(=O)(=O)c2ccc(F)cc2)n1	?	?	5.2%	0.3%
COc1cc(OC)cc(C(=O)N[C@H](C(=O)Nc2nc(-c3cc(OC)ccc3OC)cs2)C(C)C)c1	?	-3.3%	-1.6%	·
CN(C)S(=O)(=O)Oc1cccc(C(=O)Nc2ccc(Cl)cc2)c1	11.6µM*	8.2µM*	2.0%	0.8%
CCN(CC)c1cc2c(c3c1ccn3C)C1CCC2O1 (configuration not stated)	-17.9%	-11.2%	·	-29.9%
COC(=O)c1cccc(NC(=O)c2cc3sccc3n2C)c1	20.6µM*	?	11.9%	-6.0%
Cc1cc(OCCCCNC(C)C)cc(C(C)C)c1	?	?	-0.6%	36.9%
COc1ccc(NC(=O)CN(C)C(=O)c2cc(-c3ccc(Cl)cc3)nc3ccccc23)cc1	20.6µM*	?	·	-1.7%

Compound activity as filed in PubChem BioAssay.
